Screening data (PubChem)
SENP6 block: SENP6 protease inhibitors, primary screen, biochemical, luminescence, uHTS | Sentrin-specific protease 6 (Homo sapiens), Q9GZR1 | Recombinant SENP6 catalytic domain, aminoluciferin luminescence | inhibition, % at 10 µM | 1.8% of 330,000 active | AID 2599, 2010;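 active = inhibition above about 50% at the single tested dose, limit read from the data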;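 also: plate controls were DMSO wells with enzyme for no effect and DMSO wells lacking enzyme for full effect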
LGR2 antag: inhibitors of bursicon-induced LGR2 CRE-luciferase signal, primary screen, cell-based, HEK293, CRE-luciferase reporter, bursicon stimulation. Drosophila bursicon receptor LGR2 (rickets). bursicon-stimulated, 4 h. inhibition, % at 9.99 µM. 0.35% of 380,000 active. AID 720647, 2013;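 active = drop in luminescence signal, shown as inhibition above about 50% in the replicate tests, limit read from the data, passing the limit was not always enough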;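 also: agonist challenge used bursicon conditioned medium at about half maximal strength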
HSP90 inh: HSP90 inhibitors, primary screen, cell lysate, luminescence | Heat shock protein HSP 90 (rabbit reticulocyte lysate; luciferase refolding) | Rabbit reticulocyte lysate, luciferase refolding luminescence, 3 h | inhibition, % at 5.6 µM | 0.91% of 290,000 active | AID 1789, 2009;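 active = inhibition above the screen-wide mean plus 3 SD, computed separately per campaign, cut at about 16% in these data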;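 also: 0% = DMSO wells and 100% = 60 µM geldanamycin wells; inhibitors lower the luminescence because luciferase stays unfolded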
SENP8 block-1: SENP8 protease inhibitors, primary screen, biochemical, luminescence; purified SENP8, Z-RLRGG-aminoluciferin cleavage; Sentrin-specific protease 8 (Homo sapiens), Q96LD8; 1.2% of 330,000 active; inhibition, % at 10 µM; in the data active = inhibition above about 50%
Target sequence (Q96LD8 whole entry, looked up): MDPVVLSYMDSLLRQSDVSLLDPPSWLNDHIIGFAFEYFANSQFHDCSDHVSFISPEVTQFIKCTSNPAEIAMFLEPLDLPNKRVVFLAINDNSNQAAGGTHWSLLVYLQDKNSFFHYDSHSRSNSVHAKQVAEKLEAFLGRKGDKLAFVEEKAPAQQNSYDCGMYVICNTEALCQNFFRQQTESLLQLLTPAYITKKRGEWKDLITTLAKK
SENP8 block-2: human SENP8 protease inhibitors, primary screen, biochemical, fluorescence, Nedd8 protein substrate, uHTS; Sentrin-specific protease 8 (Homo sapiens), Q96LD8; 0.64% of 360,000 active; inhibition, % at 20 µM; recombinant SENP8; in the data active = inhibition mostly above about 40%, no sharp cut-off; inactive = mostly below about 27%
SENP7 block: SENP7 protease inhibitors, primary screen, biochemical, luminescence, uHTS; Sentrin-specific protease 7 (Homo sapiens), Q9BQF6; recombinant SENP7, Z-RLRGG-aminoluciferin luminescence, 40 min; inhibition, % at 5 µM; 1.5% of 330,000 active; AID 434973, 2010;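 active = inhibition above about 50% at the single test dose, limit read from the data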;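 also: plate controls were DMSO with enzyme for no effect and no enzyme buffer wells for full effect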
Target sequence (Q9BQF6 706-1050 limits assumed): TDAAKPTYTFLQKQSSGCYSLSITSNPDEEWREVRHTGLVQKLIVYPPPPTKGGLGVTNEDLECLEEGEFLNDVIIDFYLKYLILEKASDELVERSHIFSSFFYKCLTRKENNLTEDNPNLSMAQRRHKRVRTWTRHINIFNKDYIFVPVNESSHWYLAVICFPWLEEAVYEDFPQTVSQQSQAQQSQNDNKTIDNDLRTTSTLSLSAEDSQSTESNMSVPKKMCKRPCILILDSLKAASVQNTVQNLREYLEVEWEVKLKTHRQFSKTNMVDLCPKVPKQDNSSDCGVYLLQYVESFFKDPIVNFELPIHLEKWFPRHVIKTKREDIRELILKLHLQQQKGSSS
SENP8 conf-1: SENP8 protease inhibitors, retest, confirmation, biochemical, luminescence, single concentration. shares compounds with SENP7 block. Recombinant SENP8, Z-RLRGG-aminoluciferin luminescence, 60 min. inhibition, % at 12.5 µM. 40% of 6,200 active. AID 488912, 2010;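 active = mean inhibition across replicates above about 50%, limit read from the data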
SENP6 confirm: SENP6 protease inhibitors, confirmation, biochemical, luminescence, single concentration; shares compounds with SENP7 block; recombinant SENP6, Z-RLRGG-aminoluciferin luminescence; inhibition, % at 12.5 µM; 58% of 6,200 active; AID 488915, 2010
SENP7 conf: SENP7 protease inhibitors, retest, confirmation, biochemical, luminescence, single concentration; shares compounds with SENP7 block; recombinant SENP7, Z-RLRGG-aminoluciferin luminescence, 40 min; inhibition, % at 12.5 µM; 69% of 6,200 active; AID 488917, 2010
Casp3 SENP sel: caspase-3 protease inhibitors, confirmation, selectivity assay for SENP inhibitor project, biochemical, single concentration | shares compounds with SENP7 block | 60% of 6,200 active | inhibition, % at 12.5 µM | purified caspase-3, Z-DEVD-aminoluciferin luminescence, 60 min;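 active = mean inhibition above about 50%, limit read from the data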;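 also: plate controls were enzyme with DMSO for no effect and wells without caspase-3 for full effect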
SENP luc ctr: counter-screen for SENP inhibitors: luminescence interference. shares compounds with SENP7 block. 39% of 6,200 active. inhibition, % at 12.5 µM. Pre-incubated SENP8/Z-RLRGG-aminoluciferin, luciferase luminescence interference;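 active = mean inhibition above about 50% when retested at one dose, limit read from the data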;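 also: plate controls were DMSO wells with completed reaction for no effect and substrate without enzyme for full effect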
SENP8 conf-2: human SENP8 protease inhibitors, confirmation, biochemical, Nedd8 protein substrate, single concentration. purified SENP8, Nedd8-AMC/pro-Nedd8 cleavage fluorescence, 30 min. inhibition, % at 25 µM. 15% of 1,400 active. shares compounds with SENP8 block-2; in the data active = inhibition mostly above about 39%, no sharp cut-off; inactive = mostly below about 34%
Active calls of the source: *; · = no result shown. Most compounds without a hit are left out; they make up all but 2.3% or so of the library.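 The calls were made as follows, unless noted: active = mean inhibition above about 50% in the one-dose retest (limit read from the data); inactive = the rest.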

SMILES | SENP6 block | LGR2 antag | HSP90 inh | SENP8 block-1 | SENP8 block-2 | SENP7 block | SENP8 conf-2 | others
CCN(CC)c1ccc(N=Cc2c(C)[nH]c3ccccc23)cc1 | 11 | 5 | 5 | -10 | 60* | 0 | 8
O=C(NC1CCC1)[C@@H]1[C@@H](CO)[C@@H]2Cn3c(ccc(-c4ccncc4)c3=O)[C@@H]2N1CC1CC1 | · | 5 | · | · | · | · | ·
CCc1nnc(NS(=O)(=O)c2ccc(Nc3ccc([N+](=O)[O-])c4nonc34)cc2)s1 | 22 | 20 | -2 | -2 | 45* | 2 | 30
CN1CCN(C2CN(C3CCCCC3)S(=O)(=O)C2)CC1 (stereo not drawn) | · | -10 | · | · | 9 | · | ·
COc1ccc(CNC(=O)C[C@@H]2CC[C@@H](NC(=O)Nc3ccc4c(c3)OCO4)[C@H](CO)O2)cc1 | · | -15 | · | · | · | · | ·
O=[N+]([O-])c1ccc(/C=[N+](\[O-])CCO)o1 | 7 | -1 | 3 | 5 | 45* | -2 | 18
CCC1=NN(C(=O)c2ccc([N+](=O)[O-])cc2)C(O)(c2ccccc2)C1 (stereo not drawn) | 4 | 12 | -2 | 8 | 50* | 3 | 17
CN(C)CCCN(C(=O)c1ccc(Br)s1)c1nc2cc3c(cc2s1)OCCO3 | 1 | 6 | · | -8 | -15 | 2 | ·
Cc1ccc2c(c1)S/C(=C\c1cccc[n+]1C)N2CCO | 18 | 0 | -2 | -2 | 17 | -1 | ·
COc1ccc(-n2[nH]c(C)cc2=O)cc1 | -6 | · | 17* | -5 | 68* | -3 | 40
Nc1cc([N+](=O)[O-])cc2oc(-c3ccccc3)cc12 | 20 | -79 | 7 | -4 | 36* | 13 | 19
CN(C)S(=O)(=O)c1cccc(NC(=O)CCNC(=O)Nc2ccccc2)c1 | -4 | -1 | · | -4 | 42* | 5 | 8
O=C(C[C@@H]1CC[C@@H]2[C@H](COC[C@H](O)CN2CC2CCCC2)O1)NCC1CC1 | · | 2 | · | · | · | · | ·
CC(=O)N1[C@@H]2Cn3c(cccc3=O)[C@H]1[C@@H](C(=O)N[C@H](C)c1ccccc1)[C@@H]2CO | · | -1 | · | · | · | · | ·
COc1ccccc1CNC(=O)[C@H](C)NC(=O)C1CCN(C(=O)[C@@H](N)C(C)C)CC1 | -13 | 8 | -4 | -6 | 48* | -2 | 10
C/C=C/c1cnc2c(c1)C(=O)N([C@@H](C)CO)C[C@H](C)[C@H](CN(C)C(=O)C1CC1)O2 | · | -3 | · | · | · | · | ·
O=[N+]([O-])c1ccc(C=Nc2ccc(Cl)c([N+](=O)[O-])c2)s1 | 50* | -1 | -2 | 35 | 76* | 21 | 80* | SENP8 conf-1=5;SENP6 confirm=40;SENP7 conf=22;Casp3 SENP sel=4;SENP luc ctr=3
Cc1ccc(/C=N/n2nnnc2N)o1 | 8 | · | 3 | 6 | 42* | -4 | 1
CCC(=O)N1C[C@@H](C)[C@@H](OC)CN(C)C(=O)c2cc(NC(=O)Nc3cccc(F)c3)ccc2OC[C@@H]1C | · | 6 | · | · | · | · | ·
CC1(C)CC(=O)c2c(O)cc(OCC(=O)Nc3ccc(S(N)(=O)=O)cc3)cc2O1 | -14 | 12 | -5 | 10 | 57* | -1 | 13
O=C1NC(=O)/C(=C\c2ccc(OCc3cnc(Cl)s3)cc2)S1 | 35 | -21 | -2 | 29 | -6 | 3 | ·
Cc1[nH][nH]c(=O)c1C(c1ccc(-c2ccc(F)cc2)o1)c1c(C)[nH][nH]c1=O | 13 | -42 | 5 | 3 | 75* | -1 | 72*
C[C@H](CO)N1C[C@H](C)[C@H](CN(C)Cc2ccccc2)Oc2ccc(NC(=O)CCN3CCOCC3)cc2C1=O | · | 8 | · | · | · | · | ·
CCOc1ccc(OCCCCN2CCCC2)cc1 | -12 | · | 2 | 3 | 42* | 4 | 11
Cc1ccc2oc(-c3cccc(NC(=S)NC(=O)c4cccs4)c3)nc2c1 | 45 | -91 | 3 | 6 | -230 | 11 | ·
SMILES | SENP6 block | LGR2 antag | HSP90 inh | SENP8 block-1 | SENP8 block-2 | SENP7 block | SENP8 conf-2 | others
CC(=O)Nc1ccc(/C=C/c2nc3ccccc3o2)cc1 | 29 | -1 | -5 | 11 | -274 | 9 | ·
O=C(N[C@@H]1CC[C@@H](CCNS(=O)(=O)c2ccccc2)O[C@@H]1CO)c1cccnc1 | · | 12 | · | · | · | · | ·
Cc1cc2c(N)cccc2nn1 | 91* | · | 2 | 95* | 114* | 47 | 45*
C[C@H](CO)N1C[C@H](C)[C@H](CN(C)S(=O)(=O)c2ccccc2)Oc2ncc(Br)cc2C1=O | · | 4 | · | · | · | · | ·
O=C(NC1CCCCC1)C1CCN(C(=O)c2ccccc2Cl)CC1 | -29 | 10 | -1 | -12 | 8 | -10 | ·
O=C(NC1CCC1)[C@H]1N[C@H]2c3ccc(-c4cccc(F)c4)c(=O)n3C[C@H]2[C@@H]1CO | · | -15 | · | · | · | · | ·
